BAZ2B inh = inhibitors of human BAZ2B bromodomain. Potency, µM (titrated, usually from 114 µM), for the others: at the top dose activity change, negative = inhibition, usual class: inhibitors. hit rate 4.4% among 360,000. AlphaScreen BAZ2B-H3K14Ac peptide displacement. AID 504333; also: % is scaled to controls: 0 for no effect and ±100 for the full control effect; nearly all actives have a fitted effect of over 60% in size
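AlphaScreen displacement of biotin-H3(5-23)K14Ac peptide (50 nM final) from BAZ2B (50 nM final) in PBS pH 7.4, 0.01% Tween-20; complex preformed 30 min RT, then compounds (top 110 uM) 30 min RT, beads 20 min dark.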
HP1b binding inh = blocks HP1-beta chromodomain binding to methylated histone tails; P83916; AlphaScreen HP1-beta / biotin-H3K9me3 peptide binding; Potency, µM (highest dose often 114 µM), for the others: at the top dose activity change, negative = inhibition, hits mostly inhibitors; hit rate 0.56% among 390,000; AID 540317; also: nearly all actives have a fitted effect of over 70% in size
Target sequence (P83916 whole entry, looked up): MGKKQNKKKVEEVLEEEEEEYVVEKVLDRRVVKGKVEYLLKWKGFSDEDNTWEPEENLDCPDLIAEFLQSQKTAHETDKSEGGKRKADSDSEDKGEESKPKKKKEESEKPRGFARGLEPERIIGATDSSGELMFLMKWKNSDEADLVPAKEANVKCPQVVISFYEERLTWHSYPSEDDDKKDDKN
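HP1-beta protein (50 nM final) preincubated 30 min at room temperature with biotinylated H3(1-18)K9me3 peptide (50 nM) in PBS pH 7.4, 0.01% Tween-20, then compound added for 30 min. AlphaScreen streptavidin donor/nickel chelate acceptor beads (10 ug/mL final), 30 min dark, luminescence read.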
JMJD2A Tudor = blocks the human JMJD2A Tudor domain; O75164; AID 504339; hit rate 4.4% among 390,000; AlphaScreen JMJD2A-Tudor / H3K4me3 peptide binding; Potency, µM (series often up to 114 µM), for inactives: at the top dose activity change, negative = inhibition, usual class: inhibitors; also: % is scaled to controls: 0 for no effect and ±100 for the full control effect; nearly all actives have a fitted effect of over 50% in size
G9a block = G9a (human) methyltransferase inhibition; Q96KQ7; G9a H3K9 monomethylation, AlphaScreen, 2 h; Potency, µM (top dose mostly 102 µM), for inactives: at the top dose activity, negative = inhibition, usual class: inhibitors; hit rate 8.8% among 350,000; AID 504332; also: % is scaled to controls: 0 for no effect and ±100 for the full control effect; nearly all actives have a fitted effect of over 75% in size
Target sequence (Q96KQ7 913-1193 limits assumed): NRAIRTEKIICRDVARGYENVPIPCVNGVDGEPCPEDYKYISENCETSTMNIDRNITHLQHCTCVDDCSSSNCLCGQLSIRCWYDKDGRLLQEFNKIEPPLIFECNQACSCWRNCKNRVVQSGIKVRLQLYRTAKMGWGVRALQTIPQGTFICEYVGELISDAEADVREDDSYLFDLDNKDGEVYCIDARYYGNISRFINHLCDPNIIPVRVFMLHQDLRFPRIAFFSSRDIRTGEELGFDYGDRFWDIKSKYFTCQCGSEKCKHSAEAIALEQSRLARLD
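Step 1: enzyme (final 20 nM) with compound, 15 min RT. Step 2: substrate peptide 500 nM and SAM 20 uM, 2 h RT. Step 3: anti-H3K9me1 antibody and AlphaScreen beads, 10 min, then plate read.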
GLS inhibitor = blocks human kidney-isoform glutaminase activity. O94925. GLS enzymatic activity, qHTS titration. Potency, µM (highest dose often 45.5 µM), inactives show top-dose activity change, negative = inhibition, usual class: inhibitors. hit rate 0.21% among 410,000; also: % is scaled to controls: 0 for no effect and ±100 for the full control effect
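Glutamate formation by hKGA was monitored fluorometrically using coupled glutamate oxidase, HRP and Amplex Red. Substrate was added as 1 mM L-glutamine solution; incubation was 30 min at RT after an initial read.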
Starred values were filed as active, the others as inactive; ? = inconclusive; · = not tested or not shown; ! = not confirmed by another sample; [ ] = dose if it differs, or a comment. Rows were chosen to be rich in hits. Some 10% of all compounds tested hit in one or more screens of this group. Calls follow the shape of the dose curve; as a rule, active = well fitted curve in the direction sought with a large enough effect; inconclusive = small, poorly fitted or top-dose-only effect, or another doubt; inactive = no such curve, though single readings can be large; an effect the other way counts as inactive or inconclusive. Potency is read from the fitted curve at half-maximal effect.

SMILES	BAZ2B inh	HP1b binding inh	JMJD2A Tudor	G9a block	GLS inhibitor
O=C(c1ccc(Cl)c(S(=O)(=O)N2CCCCC2)c1)N1CCN(c2ccccc2)CC1	-28.3%	-6.4%	-33.8%	-3.9%	8.0%
Cc1cc(C)nc(NNS(=O)(=O)c2ccc(F)c(Cl)c2)n1	79.4µM*	14.6%	-30.7%	?	14.4%
CC(CCc1ccccc1)N1CCN(Cc2ccccc2)CC1 (stereo unspecified)	50.1µM*	44.7µM*	2.24µM*	11.2µM*	-1.3%
CCc1nn(CC(=O)N(CC)Cc2ccccc2)c(=O)c2cc3occc3n12	-12.9%	9.7%	-18.8%	-4.5%[59 µM]	-6.8%
C=CCn1c(SCC(=O)NNC(=S)Nc2ccccc2)nnc1-c1ccccc1	4.1%	38.5%	8.5%	-19.1%[59 µM]	0.0%
COc1ccc(-c2c3c(=O)n(C)c(=O)n(C)c3cn2C2CCCCC2)cc1	50.1µM*	?	?	?	27.0%
COC(=O)c1c(NC(=O)C2CCCCC2C(=O)O)sc2c1CCCCC2 (stereo unspecified)	-30.4%	-11.1%	-15.9%	31.6µM*	-1.1%
Cc1ccc(C)c2[nH]c(=O)c(CN(CCN3CCCC3)C(=O)Nc3cccc(Cl)c3)cc12	-30.8%	13.0%	-28.4%	28.2µM*	-10.6%
CCN(CCCNC(=O)CN1N=C(c2ccc(OC)cc2)CCC1=O)c1cccc(C)c1	39.8µM*	?	79.4µM*	11.2µM*	7.2%
CSc1sc2ccccc2[n+]1CCCS(=O)(=O)[O-]	-38.4%	5.6%	89.1µM*	10µM*	15.6%
COc1ccc(NC(=O)c2sc3nc4c(c(-c5ccc(OC)cc5)c3c2N)C(=O)CC(C)(C)C4)cc1	-9.6%	28.2%	-11.1%	-25.4%[59 µM]	0.3%
Cn1c(=O)c(C(=O)COC(=O)c2cc(C3CC3)nc3ccccc23)c(N)n(Cc2ccccc2)c1=O	-6.0%	29.4%	-25.4%	79.4µM*	12.4%
C/C(=N\Nc1ccc([N+](=O)[O-])cc1)c1ccc(N)cc1	-2.9%	-30.0%	?	7.08µM*	4.4%
CCOc1ccccc1NC(=O)CSc1nc2ccccc2c2nc(CCn3cncc3C)nn12	56.2µM*	21.0%	-26.0%	?	-21.8%
Cc1sc2ccccc2[n+]1CCC(C)S(=O)(=O)[O-] (stereo unspecified)	-9.5%	62.9%	-17.1%	2.5%[59 µM]	-5.7%
O=C1CN(C(=O)CNCc2ccccc2)c2ccccc2N1	50.1µM*	?	3.55µM*	35.5µM*	13.5%
O=C1N/C(=C/c2cccs2)C(=O)N1Cc1ccccc1F	-3.2%	28.8%[57 µM]	-12.9%	16.1%	0.9%
O=C(N/N=C/C=C/c1ccccc1)c1ccncc1	3.6%	12.7%	?	42.2%[59 µM]	-11.7%
Cc1ccc(NP(=O)(c2ccc(N(C)C)cc2NC(=O)c2cccs2)N2CCOCC2)cc1 (stereo unspecified)	-0.3%	21.2%	-9.3%	?	9.6%
CN(C)c1ccc(CNn2cnnc2SCc2ccc(F)cc2)cc1	44.7µM*	-5.5%	?	?	39.2%
CCC(Oc1ccccc1F)C(=O)Nc1c(C(=O)c2ccccc2)oc2ccccc12 (stereo unspecified)	53.5%	85.5%	63.2%	100.7%[59 µM]	-3.0%
Cc1cc(=O)[nH]c(N/N=C/c2cc(C)n(-c3ccccc3)c2C)n1	-27.5%	17.5%	?	?	?
CCOC(=O)C1=C(C)N=c2s/c(=C/c3cccc([N+](=O)[O-])c3O)c(=O)n2C1c1ccc(OC)cc1OC (stereo unspecified)	5.01µM*	7.08µM*	11.2µM*	7.08µM*	?
CN1CCN(c2ccc(NC(=O)COc3ccccc3Cl)cc2)CC1	-2.9%	-19.9%	-30.9%	?	26.1%
CC(C)=CCC[C@H](C)C[C@@H]1Cc2[nH][nH]c(=O)c2[C@@H](c2ccc(F)cc2)O1	·	·	·	·	7.1%
SMILES	BAZ2B inh	HP1b binding inh	JMJD2A Tudor	G9a block	GLS inhibitor
COc1ccc(NC(=O)Nc2cnccn2)c(OC)c1	0.9%	19.9%	-9.9%	·	7.1%
COc1ccc(N2CCN(C(=O)c3cc(N4C(=O)C5C6CCC(C6)C5C4=O)ccc3Cl)CC2)cc1 (stereo unspecified)	?	6.5%	-31.0%	39.8µM*	22.9%
COc1cc(-c2n[nH]c(=S)n2-c2cc(C(F)(F)F)ccc2Cl)cc(OC)c1OC	-33.1%	28.7%	-15.2%	?	4.8%
CCOC(=O)c1c(C)oc2cc(Br)c(O)c(Br)c12	8.4%	22.9%	-20.4%	6.31µM*	12.8%
Cn1c(-c2csc(-c3ccccc3)n2)n[nH]c1=S	-18.2%	-5.1%	28.2µM*	-135.7%[59 µM]	-26.8%
COc1ccc(S(=O)(=O)N2CCN(CC(=O)NC(C)c3cccs3)CC2)cc1 (stereo unspecified)	·	·	·	·	-5.2%
CCOc1ccc(/C=N/OCC(=O)NCc2ccc3c(c2)OCO3)cc1OC	1.8%	14.2%	-15.1%	39.8µM*	4.8%
COc1cc(C(=O)Oc2c(CN3CCOCC3)cc(Cl)c3cccnc23)cc(OC)c1OC	20µM*	16.6%	56.2µM*	-15.7%	-11.7%
Cc1cc(C)cc(NC(=O)N2CCC(CN3CCCCCC3)CC2)c1	-15.0%	2.9%	-19.8%	?	-1.3%
S=C(NCC1CCCO1)NC1CCCCC1 (stereo unspecified)	?	10.9%	-21.2%	50.1µM*	-0.6%
CCc1ccc(NS(=O)(=O)c2ccc(-c3cc(C)no3)cc2)cc1	-1.0%	40.1%	-10.0%	-9.9%[59 µM]	-6.2%
O=C(N/N=C/C(Cl)=C/c1ccc([N+](=O)[O-])cc1)C(=O)Nc1ccccc1C(=O)O	?	-21.3%	?	35.5µM*	-2.3%
O=C(NCc1ccon1)C1CCC(=O)N(CCc2ccc(Cl)cc2)C1 (stereo unspecified)	2.9%	26.8%	-1.4%	·	-0.2%
O=C1CCc2cc(S(=O)(=O)NC3CCCCC3)cc3c2N1CC3	-28.8%	21.3%	-6.2%	50.1µM*	-4.3%
Cc1cc(NC(=O)C(C)SCC(=O)NCc2ccc(F)cc2)no1 (stereo unspecified)	5.5%	24.9%	0.7%	-23.1%[2.33 µM]	7.5%
C=CC1=C(C(=O)O)N2C(=O)[C@@H](NC(=O)/C(=N\O)c3csc(N)n3)[C@H]2SC1 (stereo in doubt)	·	4.9%	20µM*	·	?
Cn1cc(Br)c(C(=O)NC(=S)N2CCN(c3ccccn3)CC2)n1	?	17.2%	-9.8%	39.8µM*	-1.4%
O=C(CCc1n[nH]c(=O)[nH]c1=O)N/N=C/c1ccco1	50.1µM*	18.7%	-31.2%	?	-6.4%
CCc1nc2ccc(C(=O)N(C)Cc3ccco3)cn2c1N(CC)C(=O)NCCc1ccccc1	·	·	·	·	-2.6%
COc1cccc(S(=O)(=O)N2CCN(c3nc(-c4cccs4)nc4ccccc34)CC2)c1	·	38.4%	-18.4%	·	·
Cc1cccc(OCc2nc(-c3ccccn3)n[nH]2)c1	8.91µM*	45.9%	12.6µM*	22.6%[59 µM]	1.4%
CC(NCc1ccc2c(c1)OCO2)C(=O)NC1CCCCC1 (stereo unspecified)	-17.2%	10.5%	?	8.9%	-0.9%
C=CCn1c(SCC(=O)NCCOC)nc2scc(-c3ccco3)c2c1=O	?	2.0%	79.4µM*	44.7µM*	15.4%
CCOC(=O)c1cccc(Nc2ccc3cc(S(=O)(=O)N4CCCCC4)ccc3n2)c1	14.9%	74.3%	28.2%	-5.8%[59 µM]	-2.6%
O=C(Nc1ccc2c(c1)OCCO2)C1CC1c1ccccc1 (stereo unspecified)	-10.2%	11.3%	-19.6%	6.0%[59 µM]	5.3%
CCCC(=O)NC(c1ccc(Cl)cc1Cl)c1ccc2cccnc2c1O (stereo unspecified)	-1.8%	43.9%	-19.2%	20.0%	-1.5%
